# Assay results: PubChem BioAssay (NCATS)
# Values joined by “and” are separate entries in the source; they are usually repeats but may differ in a detail not shown here. Equal values may be shown once. Records with an inconclusive call do not appear. A call without a number means that no potency is given here. Where a structure was tested more than once in an assay, its records may differ in their call. Active and inactive are the calls of the source. Calls come from the whole dose curve; as a rule, active = well fitted curve in the direction sought with a large enough effect; inconclusive = small, poorly fitted or top-dose-only effect, or another doubt; inactive = no such curve, though single readings can be large; an effect the other way counts as inactive or inconclusive. Peptide text beside a SMILES is read from it.
# Columns and labels:
# SC27B = assay: qHTS profiling for inhibitors of Plasmodium falciparum proliferation (AID 504749); note: nearly all actives have a fitted effect of over 60% in size; note: potency is the fitted concentration of half-maximal effect; conditions: P. falciparum in erythrocytes, SYBR Green DNA, 72 h; series mostly up to 28.7 µM
# Method in brief: (§1)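 P. falciparum-infected erythrocytes (0.3% parasitemia, 2.5% hematocrit) incubated with compound 72 h at 37 C, 5% CO2. Parasite DNA detected by SYBR Green after lysis, overnight at room temperature; normalised to 0.29 uM artemisinin and DMSO.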
# TAB109 = assay: as above; conditions: P. falciparum in erythrocytes, SYBR Green DNA, 72 h; series mostly up to 28.7 µM
# Method in brief: as §1
# TAB113 = assay: as above; conditions: P. falciparum in erythrocytes, SYBR Green DNA, 72 h; series mostly up to 28.7 µM
# Method in brief: as §1
# TAB165 = assay: as above; conditions: P. falciparum in erythrocytes, SYBR Green DNA, 72 h; series mostly up to 28.7 µM
# Method in brief: as §1
# CRL-7250 = normal cell line; assay: Cytotoxic Profiling of Annotated Libraries Using Quantitative High-Throughput Screening (AID 1296008); conditions: Five cell lines viability, CellTiter-Glo ATP luminescence, 48-72 h; max response: stronger effect = lower value; note: nearly all actives have a fitted effect of over 60% in size; note: potency is the fitted concentration of half-maximal effect
# Method in brief: (§2)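 Cells exposed to compounds for 48 or 72 hr at 37 degrees Celsius. Viability read as ATP-coupled luminescence with CellTiter-Glo after 10 min at room temperature.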
# HEK293 = assay: as above; conditions: Five cell lines viability, CellTiter-Glo ATP luminescence, 48-72 h; max response: stronger effect = lower value
# Method in brief: as §2
# HaCat [1] = assay: as above; conditions: Five cell lines viability, CellTiter-Glo ATP luminescence, 48-72 h; max response: stronger effect = lower value
# Method in brief: as §2
# KB-3-1 = assay: as above; conditions: Five cell lines viability, CellTiter-Glo ATP luminescence, 48-72 h; max response: stronger effect = lower value
# Method in brief: as §2
# NIH3T3 [2] = assay: as above; conditions: Five cell lines viability, CellTiter-Glo ATP luminescence, 48-72 h; max response: stronger effect = lower value
# Method in brief: as §2
# HACAT [3] = assay: qHTS assay to identify novel small-molecules to repurpose for Merkel cell carcinoma treatment (AID 1296009); conditions: MCC and control cell lines, CellTiter-Glo viability, 72 h; at 44.8 µM (top of the series) unless noted; note: nearly all actives have a fitted effect of over 60% in size; note: potency is the fitted concentration of half-maximal effect
# Method in brief: (§3)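 Cells were treated for 72 hr at 37 degree celsius with compounds in 8- or 11-point dose response. Viability was read by CellTiter-Glo luminescence, normalized to no-cell (cytotoxicity) and DMSO controls.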
# HEK293T = assay: as above; conditions: MCC and control cell lines, CellTiter-Glo viability, 72 h; at 44.8 µM (top of the series) unless noted
# Method in brief: as §3
# MCC-13 = assay: as above; conditions: MCC and control cell lines, CellTiter-Glo viability, 72 h; series mostly up to 46 µM
# Method in brief: as §3
# MCC-26 = assay: as above; conditions: MCC and control cell lines, CellTiter-Glo viability, 72 h; series mostly up to 46 µM
# Method in brief: as §3
# MKL-1 = assay: as above; conditions: MCC and control cell lines, CellTiter-Glo viability, 72 h; series mostly up to 46 µM
# Method in brief: as §3
# MKL-2 = assay: as above; conditions: MCC and control cell lines, CellTiter-Glo viability, 72 h; series mostly up to 46 µM
# Method in brief: as §3
# UISO = assay: as above; conditions: MCC and control cell lines, CellTiter-Glo viability, 72 h; series mostly up to 46 µM
# Method in brief: as §3
# WaGa = assay: as above; conditions: MCC and control cell lines, CellTiter-Glo viability, 72 h; series mostly up to 46 µM
# Method in brief: as §3
# C33A = assay: Primary qHTS to identify gynecologic anti-cancer compounds using libraries of approved drugs and bioactive compounds (AID 1345084); conditions: Gynecologic cancer cell panel viability, ATPlite luminescence, 48 h; series mostly up to 57.5 µM; note: nearly all actives have a fitted effect of over 55% in size
# Method in brief: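 Cells, 1,000 per well, were allowed to settle for 16 h at 37 C before compound addition. Five concentrations were tested for 48 h, and viability was read by ATPlite luminescence after 15 min at room temperature.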
# W2 = assay: qHTS profiling for inhibitors of Plasmodium falciparum proliferation (AID 504749); note: nearly all actives have a fitted effect of over 60% in size; note: potency is the fitted concentration of half-maximal effect; conditions: P. falciparum in erythrocytes, SYBR Green DNA, 72 h; series mostly up to 28.7 µM
# Method in brief: as §1
# NIH3T3 [4] = assay: qHTS assay to identify novel small-molecules to repurpose for Merkel cell carcinoma treatment (AID 1296009); conditions: MCC and control cell lines, CellTiter-Glo viability, 72 h; note: nearly all actives have a fitted effect of over 60% in size; note: potency is the fitted concentration of half-maximal effect
# Method in brief: as §3
# [5] = at 44.8 µM (top of the series) unless noted
compound,measurement,setting,value
Cn1c(NCCN(CCO)CCCc2ccc([N+](=O)[O-])cc2)cc(=O)n(C)c1=O,Potency,SC27B,inactive
same,Potency,TAB109,inactive
same,Potency,TAB113,inactive
same,Potency,TAB165,inactive
same,max response,CRL-7250,-8.35% (inactive)
same,outcome,CRL-7250,inactive
same,outcome,HEK293,inactive
same,max response,HaCat [1],0.714% (inactive)
same,outcome,HaCat [1],inactive
same,max response,KB-3-1,3.71% (inactive) and -8.99% (inactive)
same,max response,NIH3T3 [2],4.21% (inactive) and -8.98% (inactive)
same,outcome,HACAT [3],inactive
same,outcome,HEK293T,inactive
same,Potency,MCC-13,inactive
same,Potency,MCC-26,inactive
same,Potency,MKL-1,inactive
same,Potency,MKL-2,inactive
same,Potency,UISO,inactive
same,Potency,WaGa,inactive
same,Potency,C33A,inactive
CC(=O)NC[C@H]1CN(c2ccc(N3CCOCC3)c(F)c2)C(=O)O1,max response,CRL-7250,-4.05% (inactive)
same,outcome,CRL-7250,inactive
same,Potency,HEK293,13.2 µM (active)
same,max response,HaCat [1],-2.3% (inactive)
same,outcome,HaCat [1],inactive
same,max response,KB-3-1,-15.9% (inactive) and -9.99% (inactive) and -3.52% (inactive)
same,max response,NIH3T3 [2],-16% (inactive) and 2.14% (inactive)
same,outcome,HACAT [3],inactive
same,Potency,MCC-13,inactive
same,Potency,MCC-26,inactive
same,Potency,MKL-1,inactive
same,Potency,MKL-2,inactive
same,Potency,UISO,inactive
same,Potency,WaGa,inactive
same,Potency,C33A,inactive
COC(=O)C1=C(C)NC(C)=C(C(=O)OCCCN2CCC(c3ccccc3)(c3ccccc3)CC2)C1c1cccc([N+](=O)[O-])c1 (stereo unspecified),Potency,SC27B,3.55 µM (active)
same,Potency,TAB109,5.01 µM (active)
same,Potency,TAB113,2.51 µM (active)
same,Potency,TAB165,2.82 µM (active)
same,Potency,W2,3.38 µM (active)
same,max response,CRL-7250,-3.52% (inactive)
same,Potency,HEK293,8.41 µM (active)
same,max response,HEK293,-0.0015% (inactive)
same,outcome,HaCat [1],inactive
same,max response,KB-3-1,0.505% (inactive)
same,outcome,NIH3T3 [2],inactive
same,outcome,HACAT [3],inactive
same,Potency,MCC-13,inactive
same,Potency,MCC-26,inactive and 23.7 µM (active)
same,Potency,MKL-1,inactive and 23.7 µM (active)
same,Potency,MKL-2,inactive and 11.9 µM (active)
same,outcome,NIH3T3 [4]; [5],inactive
same,Potency,UISO,inactive and 18.8 µM (active)
same,Potency,WaGa,inactive
COC(=O)[C@H](Cc1ccccc1)NC(=O)[C@@H](N)CC(=O)O (H-Asp-Phe-OMe),Potency,SC27B,inactive
same,Potency,TAB109,inactive
same,Potency,TAB113,inactive
same,Potency,TAB165,inactive
same,Potency,W2,inactive
same,max response,CRL-7250,3.9% (inactive)
same,outcome,CRL-7250,inactive
same,max response,HEK293,-5.62% (inactive) and -7.54% (inactive)
same,max response,HaCat [1],0.0507% (inactive) and -16.9% (inactive)
same,max response,KB-3-1,0.426% (inactive) and 2.8% (inactive) and -6.99% (inactive)
same,max response,NIH3T3 [2],-5.4% (inactive) and -2.3% (inactive)
same,Potency,MCC-13,inactive
same,Potency,MCC-26,inactive
same,Potency,MKL-1,inactive
same,Potency,MKL-2,inactive
same,Potency,UISO,inactive
same,Potency,WaGa,inactive
same,Potency,C33A,inactive
COC1=C(OC)C(=O)C(CCCCCCCCCCO)=C(C)C1=O,Potency,SC27B,inactive
same,Potency,TAB109,inactive
same,max response,CRL-7250,-2.47% (inactive)
same,outcome,CRL-7250,inactive
same,Potency,HEK293,23.7 µM (active)
same,max response,HaCat [1],-8.33% (inactive)
same,outcome,HaCat [1],inactive
same,max response,KB-3-1,-4.5% (inactive) and -1.13% (inactive)
same,max response,NIH3T3 [2],4.9% (inactive)
same,outcome,NIH3T3 [2],inactive
same,outcome,HACAT [3],inactive
same,Potency,MCC-13,inactive
same,Potency,MKL-1,15 µM (active)
same,outcome,NIH3T3 [4]; [5],inactive
CCC[C@@H]1C[C@@H](C(=O)N[C@@H]([C@H]2O[C@H](SC)[C@H](O)[C@@H](O)[C@H]2O)[C@@H](C)O)N(C)C1,Potency,TAB113,inactive
same,Potency,W2,0.338 µM (active)
same,max response,CRL-7250,-16.2% (inactive)
same,outcome,CRL-7250,inactive
same,max response,HEK293,-5.82% (inactive) and -16.1% (inactive)
same,max response,HaCat [1],-11.9% (inactive) and -14% (inactive)
same,max response,KB-3-1,-5.54% (inactive)
same,max response,NIH3T3 [2],-4.88% (inactive) and -7.89% (inactive)
same,Potency,MCC-13,inactive
same,Potency,MCC-26,inactive
same,Potency,MKL-1,inactive
same,Potency,MKL-2,inactive
same,Potency,UISO,inactive
same,Potency,WaGa,inactive
same,Potency,C33A,inactive
CC(C)[C@H](N)C(=O)OCCOCn1cnc2c(=O)[nH]c(N)nc21,Potency,SC27B,inactive
same,Potency,TAB109,inactive
same,Potency,TAB113,inactive
same,Potency,TAB165,inactive
same,Potency,W2,inactive
same,max response,CRL-7250,-3.66% (inactive) and 1.07% (inactive)
same,max response,HEK293,4.44% (inactive)
same,outcome,HEK293,inactive
same,outcome,HaCat [1],inactive
same,max response,KB-3-1,10.2% (inactive)
same,outcome,KB-3-1,inactive
same,outcome,NIH3T3 [2],inactive
same,outcome,HACAT [3],inactive
same,outcome,HEK293T,inactive
same,Potency,MCC-13,inactive
same,Potency,MCC-26,inactive
same,Potency,MKL-1,inactive
same,Potency,MKL-2,inactive
same,outcome,NIH3T3 [4]; [5],inactive
same,Potency,UISO,inactive
same,Potency,WaGa,inactive
same,Potency,C33A,inactive
Clc1ccc(C(Cn2ccnc2)OCc2ccc(Sc3ccccc3)cc2)c(Cl)c1 (stereo unspecified),max response,CRL-7250,-3.19% (inactive)
same,outcome,CRL-7250,inactive
same,Potency,HEK293,26.4 µM (active)
same,outcome,HEK293,inactive
same,outcome,HaCat [1],inactive
same,max response,KB-3-1,-18.4% (inactive)
same,max response,NIH3T3 [2],-3.29% (inactive)
same,outcome,NIH3T3 [2],inactive
same,outcome,HACAT [3],inactive
same,outcome,HEK293T,inactive
same,Potency,MCC-13,inactive
same,Potency,MCC-26,inactive
same,Potency,MKL-1,inactive
same,Potency,MKL-2,inactive
same,outcome,NIH3T3 [4]; [5],inactive
same,Potency,UISO,inactive
same,Potency,WaGa,inactive
same,Potency,C33A,inactive
Clc1ccc(C(Cn2ccnc2)OCc2ccsc2Cl)c(Cl)c1 (stereo unspecified),Potency,SC27B,2 µM (active)
same,Potency,TAB109,5.01 µM (active)
same,Potency,TAB113,4.47 µM (active)
same,Potency,TAB165,1 µM (active)
same,Potency,W2,1.69 µM (active)
same,max response,CRL-7250,1.94% (inactive)
same,outcome,CRL-7250,inactive
same,max response,HaCat [1],-18.6% (inactive) and -23.1% (inactive)
same,max response,KB-3-1,-26.3% (inactive) and -17.4% (inactive)
same,Potency,MCC-13,inactive
same,Potency,MCC-26,inactive
same,Potency,MKL-1,inactive
same,Potency,MKL-2,inactive
same,Potency,UISO,21.1 µM (active)
same,Potency,WaGa,inactive
same,Potency,C33A,inactive
CNC[C@H](O)c1ccc(O)c(O)c1,outcome,NIH3T3 [4]; at 17.4 µM (top of the series),inactive
same,outcome,NIH3T3 [4]; at 92 µM (top of the series),inactive
CC(C)c1ccc2c(c1)c(SC(C)(C)C)c(CC(C)(C)C(=O)O)n2Cc1ccc(Cl)cc1,max response,CRL-7250,-29.4% (inactive)
same,max response,HEK293,-2.03% (inactive)
same,max response,HaCat [1],-20.8% (inactive)
same,max response,KB-3-1,-8.99% (inactive)
same,outcome,NIH3T3 [2],inactive
same,Potency,MCC-13,inactive
same,Potency,MCC-26,inactive
same,Potency,MKL-1,inactive
same,Potency,MKL-2,inactive
same,outcome,NIH3T3 [4]; [5],inactive
same,Potency,UISO,inactive
same,Potency,WaGa,inactive
